Active and inactive are the calls of the source.
Columns and labels:
[1] = binders of probe aFSTL3 on microarray, primary screen, stem cell growth factor project, biochemical, small-molecule microarray, fluorescence 635/667 (AID 1064); settings: higher = more signal;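 also: measures binding of the biotinylated anti-FSTL3 antibody to printed compounds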
[2] = binders from COS7 lysate, DM2A8 probe, primary screen, torsin A project, cell lysate, small-molecule microarray, fluorescence 635/667 (AID 1065); settings: higher = more signal, COS7 lysate expressing mutant human TOR1A
[3] = binders of probe aFGF2 on microarray, primary screen, stem cell growth factor project, biochemical, small-molecule microarray, fluorescence 635/667 (AID 1067); settings: higher = more signal;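 also: measures binding of biotinylated aFGF2 protein to printed compounds on slides; z-score merges feature fluorescence and signal-to-noise across triplicate slides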
[4] = binders of probe aFGF10 on microarray, primary screen, stem cell growth factor project, biochemical, small-molecule microarray, fluorescence 635/667 (AID 1071); settings: higher = more signal;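 also: score merges 667 nm spot intensity and signal to noise from triplicate slides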
[5] = molecular target: Neurogenic locus notch homolog protein 2 (Homo sapiens) (UniProt Q04721); assay: Notch2 binders on small-molecule microarrays, primary screen, biochemical, small-molecule microarray, 635 nm fluorescence, stem cell growth factors (AID 1073); settings: Notch2 binding, higher = more signal
[6] = molecular target: Pro-neuregulin-1, membrane-bound isoform (Homo sapiens) (UniProt Q02297); assay: NRG1 binders on small-molecule microarrays, primary screen, psychiatric disease protein project, biochemical, small-molecule microarray, fluorescence 635/667 (AID 1075); settings: NRG1 binding, 635 nm fluorescence, higher = more signal;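 also: score combines 667 nm spot fluorescence with signal to noise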
Chain of Pro-neuregulin-1, membrane-bound isoform (Homo sapiens) (Q02297 whole entry, looked up, the tested form may be a part, canonical isoform): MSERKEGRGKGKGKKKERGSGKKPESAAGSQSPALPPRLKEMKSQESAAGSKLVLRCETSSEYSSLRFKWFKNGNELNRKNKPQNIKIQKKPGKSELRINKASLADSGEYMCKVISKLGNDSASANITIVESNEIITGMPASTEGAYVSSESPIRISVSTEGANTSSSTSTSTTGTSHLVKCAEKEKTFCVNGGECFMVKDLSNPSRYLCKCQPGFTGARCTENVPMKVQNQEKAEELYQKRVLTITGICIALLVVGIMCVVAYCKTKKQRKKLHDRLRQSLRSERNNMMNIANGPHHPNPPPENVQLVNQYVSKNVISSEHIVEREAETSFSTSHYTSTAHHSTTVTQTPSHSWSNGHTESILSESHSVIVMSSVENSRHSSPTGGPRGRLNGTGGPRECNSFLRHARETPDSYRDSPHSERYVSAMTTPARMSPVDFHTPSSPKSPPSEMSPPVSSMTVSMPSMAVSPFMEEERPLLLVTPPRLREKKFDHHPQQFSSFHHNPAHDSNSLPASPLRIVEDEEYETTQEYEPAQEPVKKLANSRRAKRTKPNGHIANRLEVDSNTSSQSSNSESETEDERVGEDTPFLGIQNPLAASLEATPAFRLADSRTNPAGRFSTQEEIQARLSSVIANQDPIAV

[7] = test system: Neuregulin-1 EGF-like domain; assay: binders of neuregulin-1 EGF-like domain, primary screen, biochemical, small-molecule microarray, 635 nm fluorescence (AID 1081); settings: small-molecule microarray binding, higher = more signal;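 also: binding of the protein to compounds printed on small-molecule microarray slides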
[8] = FRG1 promoter luciferase signal modulators, primary screen, FRG1 inhibition for FSHD, cell-based, C2C12 myotubes, firefly/Renilla luciferase, luminescence (AID 1084); settings: higher = more signal, called active from +8 up or from −8 down
[9] = binders of probe aFST on microarray, primary screen, stem cell growth factor project, biochemical, small-molecule microarray, fluorescence 635/667 (AID 1086); settings: higher = more signal;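 also: score merges 667 nm fluorescence with signal-to-noise of each printed compound spot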
[10] = binders of probe aHhip on microarray, primary screen, stem cell growth factor project, biochemical, small-molecule microarray, fluorescence 635/667 (AID 1087); settings: higher = more signal;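 also: score merges spot fluorescence at 667nm with spot signal to noise ratio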
[11] = test system: PRMT1 (protein arginine N-methyltransferase 1); assay: PRMT1 binders on small-molecule microarrays, primary screen, biochemical, small-molecule microarray, 635 nm fluorescence (AID 1088); settings: small-molecule microarray binding, higher = more signal;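 also: binding of Prmt1 protein to compounds spotted on small-molecule microarray slides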
[12] = yeast growth modulation, basal conditions, primary screen, YJM789 clinical isolate, OD600, 24 h (AID 1089);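 also: growth of clinical yeast isolate S. cerevisiae YJM 789 seeded 1000 cells per well; test concentration not given here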; settings: S. cerevisiae YJM789 growth, higher = more signal, called active from +8 up or from −8 down
[13] = fission yeast growth modulation, primary screen, strain 972, OD600, 24 h, no modulator (AID 1090);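 also: basal condition with compound alone and no growth modifier present; test concentration not given here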; settings: S. pombe 972 growth, higher = more signal, called active from +8 up or from −8 down
[14] = S. cerevisiae growth modulation with rapamycin, primary screen, strain BY4716, OD600, 96 h (AID 1091); settings: higher = more signal, called active from +8 up or from −8 down; also: test concentration not given here
[15] = molecular target: Torsin-1A-interacting protein 2 (Homo sapiens) (UniProt Q8NFQ8); assay: LULL1 binders on small-molecule microarray, primary screen, cell lysate, human LULL1 lysate, 635/667 nm fluorescence (AID 1092); settings: hLULL1 lysate binding, 635 nm fluorescence, higher = more signal;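 also: probe is lysate of COS7 cells overexpressing human LULL1; score merges per-feature 667 nm fluorescence with signal-to-noise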
Chain of Torsin-1A-interacting protein 2 (Homo sapiens) (Q8NFQ8 whole entry, looked up): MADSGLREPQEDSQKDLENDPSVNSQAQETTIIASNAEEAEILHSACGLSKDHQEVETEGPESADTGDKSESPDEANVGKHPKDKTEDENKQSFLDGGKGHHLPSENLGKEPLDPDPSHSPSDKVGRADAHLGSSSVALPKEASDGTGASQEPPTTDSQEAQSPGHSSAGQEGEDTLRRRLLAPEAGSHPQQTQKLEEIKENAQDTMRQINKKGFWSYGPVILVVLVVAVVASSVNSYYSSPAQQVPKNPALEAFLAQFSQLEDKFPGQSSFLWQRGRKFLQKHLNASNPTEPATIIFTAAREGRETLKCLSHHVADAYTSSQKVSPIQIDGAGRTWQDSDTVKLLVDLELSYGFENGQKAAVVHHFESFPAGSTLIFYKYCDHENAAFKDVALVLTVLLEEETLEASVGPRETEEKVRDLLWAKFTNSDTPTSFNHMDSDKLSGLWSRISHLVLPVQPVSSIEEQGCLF

[16] = E. coli growth modulation, two-sided OD650, primary screen, E. coli filamentation project, strain DRC41, 24 h (AID 1093); settings: OD650, 24 h, higher = more signal, called active from +8 up or from −8 down;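 also: MC1000 strain lacking acrAB efflux and sulA so SOS filamentation is blocked; test concentration not given here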
[17] = small-molecule microarray binders of probe aLefty2, primary screen, biochemical, biotinylated probe, 635/667 nm fluorescence (AID 1094); settings: higher = more signal;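 also: score merges spot fluorescence near 667 nm with spot signal-to-noise ratio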
[18] = test system: Noggin (protein binding on small-molecule microarray); assay: Noggin binders on small-molecule microarray, primary screen, biochemical, 635/667 nm fluorescence (AID 1095); settings: 635 nm fluorescence, higher = more signal;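 also: score merges 667 nm feature fluorescence with signal to noise over triplicate slides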
[19] = molecular target: Neurogenic locus notch homolog protein 3 (Homo sapiens) (UniProt Q9UM47); assay: NOTCH3 binders on small-molecule microarray, primary screen, biochemical, 635/667 nm fluorescence (AID 1096); settings: NOTCH3 binding, 635 nm fluorescence, higher = more signal
Chain of Neurogenic locus notch homolog protein 3 (Homo sapiens) (Q9UM47 whole entry, looked up): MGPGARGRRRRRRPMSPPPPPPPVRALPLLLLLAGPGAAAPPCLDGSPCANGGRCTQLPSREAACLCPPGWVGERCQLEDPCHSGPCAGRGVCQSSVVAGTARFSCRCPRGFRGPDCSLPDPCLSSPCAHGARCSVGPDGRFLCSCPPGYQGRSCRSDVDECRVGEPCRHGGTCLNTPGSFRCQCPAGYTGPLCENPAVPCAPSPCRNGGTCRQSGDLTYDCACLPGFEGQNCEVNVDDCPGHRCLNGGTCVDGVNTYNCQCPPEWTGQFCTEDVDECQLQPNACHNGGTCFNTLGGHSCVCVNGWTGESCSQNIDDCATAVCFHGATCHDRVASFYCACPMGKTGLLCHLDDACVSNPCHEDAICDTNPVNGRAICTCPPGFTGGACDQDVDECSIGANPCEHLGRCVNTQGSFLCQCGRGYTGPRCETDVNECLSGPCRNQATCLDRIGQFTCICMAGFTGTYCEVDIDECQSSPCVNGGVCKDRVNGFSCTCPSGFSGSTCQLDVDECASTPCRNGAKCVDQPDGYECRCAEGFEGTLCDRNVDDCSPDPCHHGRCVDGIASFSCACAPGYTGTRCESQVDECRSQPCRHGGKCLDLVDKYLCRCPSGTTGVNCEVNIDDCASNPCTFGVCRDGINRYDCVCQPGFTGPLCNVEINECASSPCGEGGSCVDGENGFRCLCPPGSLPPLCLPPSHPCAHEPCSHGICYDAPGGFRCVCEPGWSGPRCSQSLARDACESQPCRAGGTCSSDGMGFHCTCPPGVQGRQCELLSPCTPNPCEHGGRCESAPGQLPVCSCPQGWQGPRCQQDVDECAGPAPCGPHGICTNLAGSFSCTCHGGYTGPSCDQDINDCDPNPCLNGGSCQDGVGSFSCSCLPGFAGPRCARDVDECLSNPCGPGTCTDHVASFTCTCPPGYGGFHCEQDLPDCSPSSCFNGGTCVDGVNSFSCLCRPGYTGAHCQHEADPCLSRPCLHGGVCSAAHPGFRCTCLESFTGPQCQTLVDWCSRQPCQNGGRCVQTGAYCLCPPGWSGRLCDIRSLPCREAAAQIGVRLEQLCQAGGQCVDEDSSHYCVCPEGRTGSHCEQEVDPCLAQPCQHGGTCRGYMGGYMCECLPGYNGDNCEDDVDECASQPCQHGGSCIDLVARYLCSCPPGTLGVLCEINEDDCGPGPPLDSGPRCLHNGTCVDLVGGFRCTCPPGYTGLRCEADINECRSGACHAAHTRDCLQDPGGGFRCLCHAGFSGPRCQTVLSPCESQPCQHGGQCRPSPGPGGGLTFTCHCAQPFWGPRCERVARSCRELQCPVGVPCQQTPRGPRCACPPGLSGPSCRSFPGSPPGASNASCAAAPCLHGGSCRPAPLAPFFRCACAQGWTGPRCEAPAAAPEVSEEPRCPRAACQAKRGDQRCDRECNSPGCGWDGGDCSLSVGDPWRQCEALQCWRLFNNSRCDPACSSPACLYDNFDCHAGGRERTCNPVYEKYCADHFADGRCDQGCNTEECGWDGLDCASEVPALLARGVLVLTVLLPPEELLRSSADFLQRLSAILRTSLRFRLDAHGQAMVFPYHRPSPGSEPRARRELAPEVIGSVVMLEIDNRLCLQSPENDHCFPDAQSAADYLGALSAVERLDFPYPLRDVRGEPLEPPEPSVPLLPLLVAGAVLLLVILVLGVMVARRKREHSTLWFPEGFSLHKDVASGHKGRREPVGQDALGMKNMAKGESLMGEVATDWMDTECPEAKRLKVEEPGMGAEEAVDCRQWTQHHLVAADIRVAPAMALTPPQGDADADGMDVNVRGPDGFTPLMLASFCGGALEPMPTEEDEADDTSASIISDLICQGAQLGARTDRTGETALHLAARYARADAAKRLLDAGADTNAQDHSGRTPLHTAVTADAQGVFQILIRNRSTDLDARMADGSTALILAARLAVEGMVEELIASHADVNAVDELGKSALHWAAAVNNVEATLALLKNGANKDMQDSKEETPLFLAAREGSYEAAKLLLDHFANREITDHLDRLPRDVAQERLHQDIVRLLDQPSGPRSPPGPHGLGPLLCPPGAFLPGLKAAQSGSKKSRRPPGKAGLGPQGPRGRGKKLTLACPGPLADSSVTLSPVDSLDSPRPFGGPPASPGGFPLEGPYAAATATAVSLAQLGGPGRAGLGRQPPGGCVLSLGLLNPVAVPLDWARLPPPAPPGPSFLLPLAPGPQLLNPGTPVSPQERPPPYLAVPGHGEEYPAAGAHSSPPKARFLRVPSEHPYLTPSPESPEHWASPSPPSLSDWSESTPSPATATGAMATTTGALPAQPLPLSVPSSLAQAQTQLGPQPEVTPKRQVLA

[20] = small-molecule microarray binders of probe aEGFR, primary screen, biochemical, biotinylated probe, 635/667 nm fluorescence (AID 1097); settings: higher = more signal;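 also: probe is a biotinylated anti-EGFR antibody binding compounds printed on slides; score combines fluorescence near 667 nm and signal to noise of each spot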

| SMILES | composite z-score [1] | composite z-score [2] | composite z-score [3] | composite z-score [4] | composite z-score [5] | composite z-score [6] | composite z-score [7] | z-score [8] | composite z-score [9] | composite z-score [10] | composite z-score [11] | z-score [12] | z-score [13] | z-score [14] | composite z-score [15] | z-score [16] | composite z-score [17] | composite z-score [18] | composite z-score [19] | composite z-score [20] |
| --- | --- | --- | --- | --- | --- | --- | --- | --- | --- | --- | --- | --- | --- | --- | --- | --- | --- | --- | --- | --- |
| NC(=O)NCC#Cc1ccc2c(c1)[C@]1(C(=O)N2)[C@H](c2ccc(O)cc2)N2[C@H](c3ccccc3)[C@H](c3ccccc3)OC(=O)[C@H]2[C@@H]1C(=O)Nc1nc2ccccc2s1 | 0.289 | 0.21 | -0.0222 | 0.478 | 0.768 | 0.434 | 0.633 | 0.63 (inactive) | 0.185 | 0.0881 | 1.39 | 4.88 (inactive) | 4.35 (inactive) | 8.57 (active) | 1.07 | 1.06 (inactive) | 0.122 | 1.05 | 0.362 | -0.0975 |
| CC(C)NC(=O)[C@@]1(C)c2ccccc2C(=O)N(C(C)C)[C@H]1c1ccc(CO)cc1 | -0.0225 | -0.953 | -0.153 | -0.564 | -0.792 | 0.493 | -0.643 | -0.639 (inactive) | -0.242 | -0.252 | 1.45 | -0.501 (inactive) | -1.63 (inactive) | -0.471 (inactive) | 3.47 | -0.297 (inactive) | -0.0466 | -0.781 | 0.165 | -0.227 |
| CO[C@H]1O[C@H](CO)[C@@H](OC(=O)c2ccc(Br)cc2)[C@@H]2OC(=O)[C@@H](Cc3ccc4ccccc4c3)C/C=C/C[C@H](Cc3ccc4ccccc4c3)C(=O)O[C@@H]12 | -0.248 | -0.08 | 0.0289 | 0.622 | 0.714 | 1.74 | 1.2 | -1.14 (inactive) | 0.349 | 1.2 | 1.45 | -2.76 (inactive) | -2.35 (inactive) | -0.842 (inactive) | 2.82 | 0.0001 (inactive) | -0.0375 | 0.0104 | 0.478 | -0.112 |
| [N-]=[N+]=NCc1ccccc1C[C@]1(C(=O)NCC(O)CO)N=C(c2ccc(OCCCO)cc2)O[C@H]1c1ccccc1CN=[N+]=[N-] (stereo not given in full) | 0.0591 | 0.696 | 0.139 | 1.14 | 0.566 | 1.34 | 1.16 | -0.799 (inactive) | 0.723 | -0.0618 | 1.56 | -0.331 (inactive) | 0.735 (inactive) | 1.48 (inactive) | 3.6 | -0.172 (inactive) | 0.054 | -0.0965 | 0.624 | 0.306 |
| O=C(CCCCCCC(=O)Nc1ccccc1)N/N=C/c1ccccc1 | -0.199 | 0.0786 | -0.141 | 0.0493 | -0.252 | -0.384 | -0.147 | 0.0691 (inactive) | -0.0659 | 0.0373 | -0.998 | 0.507 (inactive) | 0.0263 (inactive) | 1.06 (inactive) | -0.743 | 0.195 (inactive) | -0.105 | -0.361 | -0.783 | -0.117 |
| CCOC(=O)[C@H]1C/C=C/C[C@H](C(=O)OCC)C(=O)O[C@H]2[C@@H](OC)O[C@H](CO)[C@@H](OC(=O)Nc3ccc(OC)cc3)[C@@H]2OC1=O | -0.0119 | 0.753 | 0.0386 | 0.803 | 1.16 | 0.309 | 0.94 | 2.18 (inactive) | 0.363 | 0.675 | 1.49 | 1.04 (inactive) | -0.0368 (inactive) | 3.56 (inactive) | 2.03 | 1.3 (inactive) | 0.217 | 0.713 | 1.09 | -0.0737 |
| COc1ccc([Si](C)(C)[C@H]2[C@H](CCn3cc(CCO)nn3)O[C@@]3(C(=O)N(Cc4ccc(N5C(=O)c6cccc7cccc5c67)cc4)c4ccccc43)[C@@H]2C)cc1 | -0.619 | 0.355 | -0.0583 | 0.53 | 0.611 | 1.16 | 1.1 | -4.65 (inactive) | 0.372 | 0.0695 | 1.55 | -0.246 (inactive) | 0.983 (inactive) | 6.07 (inactive) | 1.86 | 2.76 (inactive) | -0.0895 | 1.41 | 1.09 | -0.0371 |
| C=C[C@H](COC(C)=O)NS(=O)(=O)c1ccc(Br)cc1 | -0.127 | -0.256 | -0.151 | -0.286 | -0.506 | 0.241 | 0.656 | 1.54 (inactive) | 0.0509 | -0.0618 | -0.0232 | 0.0313 (inactive) | -1.4 (inactive) | -0.124 (inactive) | -0.0639 | 0.506 (inactive) | -0.0598 | 0.0055 | -0.564 | -0.227 |
| CCCCC(=C=CC[C@@H](O)c1ccc(OCCO)cc1)C[C@@H](O)COCc1ccccc1 | -0.111 | 1.09 | -0.0783 | 0.114 | -1.11 | -0.376 | -0.0622 | -2.2 (inactive) | 0.101 | 0.0743 | 0.989 | -1.24 (inactive) | -2.39 (inactive) | -1.07 (inactive) | 0.146 | 1.69 (inactive) | -0.166 | 1.14 | -0.198 | -0.18 |
| COCCOC(=O)N1C(=O)[C@@]2(c3cc(C#CC4(O)CCCCCC4)ccc31)[C@H](c1ccccc1OCCO)N1[C@H](c3ccccc3)[C@H](c3ccccc3)OC(=O)[C@H]1[C@@H]2C(N)=O | -0.452 | 0.447 | 0.0038 | 0.498 | 1.35 | 0.102 | 1.16 | -1.17 (inactive) | 0.489 | -0.0672 | 1.54 | 1.74 (inactive) | 0.699 (inactive) | 5.17 (inactive) | 2.24 | -0.175 (inactive) | -0.102 | 1.06 | 1.05 | 0.0254 |
| CC(C)C(=C=CC[C@@H](O)c1ccccc1OCCO)C[C@@H](O)COCc1ccccc1 | -0.248 | 0.399 | -0.072 | 0.729 | 0.429 | 1.13 | 0.865 | -3.84 (inactive) | 0.592 | -0.199 | 1.29 | -19.2 (active) | -20.5 (active) | -3.68 (inactive) | 1.16 | 1.44 (inactive) | -0.139 | 1.24 | 0.388 | 0.001 |

— PubChem BioAssay
